# Test results reported in PubChem BioAssay (Tox21).
# Results filed as inconclusive are left out. Active and inactive are the calls of the source. The call rests on the fitted dose curve.
# Target: Retinoic acid receptor RXR-alpha (Homo sapiens) (UniProt P19793)
# Assay: qHTS assay to identify small molecule agonists of the RXR signaling pathway (AID 1159527); further: nearly all actives have a fitted effect of over 35% in size
# Details: HEK293T RXRa-UAS-bla, beta-lactamase ratio, 16 h; series mostly up to 76.8 µM; activation: at the top concentration
# Method in brief: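 Agonist mode; 9-cis retinoic acid positive control. HEK 293T UAS-bla reporter cells, 2% charcoal-stripped FBS, 16 hr compound exposure at 37 C/5% CO2. LiveBLAzer B/G FRET substrate 2 hr RT; ex 405, em 460/530 nm.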
# On the % scale 0 is the no-effect control and ±100 the full control effect; potency means the concentration at half of the fitted maximal effect.
# Retinoic acid receptor RXR-alpha (Homo sapiens), sequence (P19793 whole entry, looked up): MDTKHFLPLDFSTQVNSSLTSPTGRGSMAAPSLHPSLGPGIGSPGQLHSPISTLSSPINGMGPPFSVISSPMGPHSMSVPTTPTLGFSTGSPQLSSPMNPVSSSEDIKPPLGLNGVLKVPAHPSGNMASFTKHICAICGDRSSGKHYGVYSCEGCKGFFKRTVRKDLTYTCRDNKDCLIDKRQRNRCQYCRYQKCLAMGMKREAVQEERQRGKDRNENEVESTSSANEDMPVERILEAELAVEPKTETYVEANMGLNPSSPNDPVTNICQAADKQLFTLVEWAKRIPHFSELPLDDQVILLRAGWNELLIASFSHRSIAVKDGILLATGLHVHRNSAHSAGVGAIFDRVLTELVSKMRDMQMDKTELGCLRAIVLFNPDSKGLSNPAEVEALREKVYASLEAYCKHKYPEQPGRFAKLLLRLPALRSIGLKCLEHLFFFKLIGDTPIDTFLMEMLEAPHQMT
SMILES,activation,Potency
NNc1nnc(NN)c2ccccc12,10.1% [at 35.3 µM] (inactive),–
CC(=O)OC(C)OC(=O)C(C)c1ccc(-c2ccccc2)c(F)c1 (stereo not drawn),-4.12% [at 35.3 µM] (inactive),–
NCCN1CCOCC1,-1.92% (inactive),–
O=P(O)(O)OP(=O)(O)O,13.6% (inactive),–
Cc1cccc2nccnc12,8.72% (inactive),–
O=C(OCC1(COC(=O)c2cccnc2)CCCC(COC(=O)c2cccnc2)(COC(=O)c2cccnc2)C1O)c1cccnc1,-9.43% [at 35.3 µM] (inactive),–
C=CC(OCC)OCC,5.41% (inactive),–
C#CC(C)N(C)C(=O)Nc1ccc(Cl)cc1 (stereo not drawn),19.7% (inactive),–
c1ccc2c(c1)ccc1c3ccccc3ccc21,-0.284% [at 35.3 µM] (inactive),–
N[C@@H](CCC(=O)Nc1ccc([N+](=O)[O-])cc1)C(=O)O,-0.73% (inactive),–
CC(COC(C)(C)C)OCCCO (stereo not drawn),–,11 µM (active)
CCOC(=O)/C=C/c1ccccc1,0.725% (inactive),–
CCOc1cc([N+](=O)[O-])c(OCC)cc1N1CCOCC1,-20.1% (inactive),–
O=C(O)CCSSCCC(=O)O,-2.26% (inactive),–
Cc1cc(NC(=O)C2=C(O)c3ccccc3S(=O)(=O)N2C)no1,4.14% [at 35.3 µM] (inactive),–
CC(=O)Nc1cccc(C)c1,8.47% (inactive),–
CC(C)(C)OC(=O)c1ccc(O)cc1,-17.5% (inactive),–
O=C(OCC(COC(=O)c1cccnc1)(COC(=O)c1cccnc1)COC(=O)c1cccnc1)c1cccnc1,4.19% [at 35.3 µM] (inactive),–
OC[C@H](Cc1cccc(O)c1)[C@H](CO)Cc1cccc(O)c1,0.447% (inactive),–
Cc1cc2cc3c(C)cc(=O)oc3c(C)c2o1,5.38% [at 35.3 µM] (inactive),–
COc1ccc(OC)c(Cl)c1,-12.4% (inactive),–
N[C@@H](CCC(=O)N[C@@H](CS)C(=O)NCC(=O)O)C(=O)O,2.72% [at 15.8 µM] (inactive),–
CCC(C)(CCC(C)C)C(=O)O (stereo not drawn),12.8% (inactive),–
